Screens as filed in PubChem BioAssay.
Compounds with a hit are over-represented: about 1.5% of the library has one in this group of screens.
UCHL1 block: inhibitors of human UCHL1 deubiquitinase | inhibition, % at 20 µM | P09936 | 47,000 tested, 0.2% active | purified UCHL1, Ub-rhodamine cleavage fluorescence | AID 1645859
USP10 block: inhibitors of human USP10 deubiquitinase | Q14694 | purified USP10, Ub-rhodamine fluorescence, 60 min | inhibition, % at 20 µM | 47,000 tested, 1.1% active | AID 1645856
Target sequence (Q14694 whole entry, looked up): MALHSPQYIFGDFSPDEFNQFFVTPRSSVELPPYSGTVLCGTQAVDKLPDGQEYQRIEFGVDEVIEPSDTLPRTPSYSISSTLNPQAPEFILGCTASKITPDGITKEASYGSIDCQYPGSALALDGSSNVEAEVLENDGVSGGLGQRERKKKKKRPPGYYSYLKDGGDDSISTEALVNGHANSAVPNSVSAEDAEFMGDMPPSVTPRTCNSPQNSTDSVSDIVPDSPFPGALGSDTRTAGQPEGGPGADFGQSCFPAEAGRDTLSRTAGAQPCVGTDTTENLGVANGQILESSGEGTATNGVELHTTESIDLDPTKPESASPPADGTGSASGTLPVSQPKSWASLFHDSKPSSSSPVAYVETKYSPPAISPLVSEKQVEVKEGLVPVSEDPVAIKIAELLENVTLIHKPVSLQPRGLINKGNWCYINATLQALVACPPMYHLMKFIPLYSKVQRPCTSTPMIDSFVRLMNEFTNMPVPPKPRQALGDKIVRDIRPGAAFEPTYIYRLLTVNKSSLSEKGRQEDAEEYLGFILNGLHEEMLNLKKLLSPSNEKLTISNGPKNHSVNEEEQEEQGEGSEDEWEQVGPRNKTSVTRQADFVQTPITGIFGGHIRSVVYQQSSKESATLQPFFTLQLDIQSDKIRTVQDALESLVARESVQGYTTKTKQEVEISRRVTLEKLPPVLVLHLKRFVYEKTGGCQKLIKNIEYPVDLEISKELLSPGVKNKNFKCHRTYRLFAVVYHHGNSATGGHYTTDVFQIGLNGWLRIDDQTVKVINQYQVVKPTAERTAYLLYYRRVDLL
OTUD3 block: human OTUD3 deubiquitinase inhibition | Q5T2D3 | purified OTUD3, Ub-rhodamine fluorescence, 2 h | inhibition, % at 25 µM | 47,000 tested, 0.7% active | AID 1645858
USP7 inh: human USP7 deubiquitinase inhibition. AID 1645854. purified USP7, Ub-rhodamine cleavage fluorescence. 47,000 tested, 0.3% active. inhibition, % at 20 µM
* marks the source's active call; other numbers are inactive results. Cut-off read from the data, not from the text of the source: active = inhibition above about 30%; inactive = the rest.

For O=C(Cn1nnc2ccccc21)Nc1nc(-c2ccc3c(c2)CCN3C(=O)c2ccccc2F)cs1 the results were UCHL1 block 6, USP10 block 50*, OTUD3 block 23 and USP7 inh 24.
Fc1cc2c(c(CSc3nnc4ccccn34)c1)OC(c1ccccc1)OC2 (stereo not given) was read as UCHL1 block 4, USP10 block 9, OTUD3 block 9 and USP7 inh -36.
`O=C(Cn1cc(C(=O)C2CCCCC2)c2ccccc21)Nc1ccccc1C(F)(F)F` gave UCHL1 block 2, USP10 block 7, OTUD3 block 6 and USP7 inh 19.
`CCc1noc(-c2ccc(-n3ncc(C(=O)N4CCOCC4)c3C)nc2)n1` gave UCHL1 block 0, USP10 block 2, OTUD3 block 1 and USP7 inh 1.
`O=C(COc1ccccc1)Nc1ccc(-c2nc3cnccc3o2)c(O)c1` gave UCHL1 block -2, USP10 block 25, OTUD3 block -18 and USP7 inh 36*.
`CN(C)C(=O)N1CC2(CCN(S(=O)(=O)c3ccccc3)CC2)C2(CCNC2=O)C1` (stereo not given) gave UCHL1 block 1, USP10 block 1, OTUD3 block 2 and USP7 inh 3.
Cc1ccc(-c2nn(C(C)(C)C)c3ncnc(NS(=O)(=O)c4ccc(Cl)cc4)c23)cc1 was read as UCHL1 block 9, USP10 block 42*, OTUD3 block 9 and USP7 inh 17.
`O=C(Nc1ccc(-c2cn3ccccc3n2)cc1)C1C=C2C=C(Br)C=CC2OC1=O` (stereo not given) gave UCHL1 block 3, USP10 block 5, OTUD3 block 43* and USP7 inh 5.
`N#C/C(=C\c1ccc(OCc2cccc(C(=O)O)c2)cc1)c1ccc(F)cc1` gave UCHL1 block 5, USP10 block 77*, OTUD3 block 8 and USP7 inh 31*.
`Cc1oc(-c2ccc(NC(=O)C(C)C)cc2)nc1Cn1cccn1` gave UCHL1 block -1, USP10 block -1, OTUD3 block -3 and USP7 inh 6.
Cn1cc(CN2CCC3(CC2)CCN(c2cccnc2)C3=O)cn1 was read as UCHL1 block 0, USP10 block 0, OTUD3 block -2 and USP7 inh 3.
COc1ccccc1C(=O)Nc1ccc(-c2nc3ccccc3o2)c(O)c1 was read as UCHL1 block -2, USP10 block 32*, OTUD3 block 25 and USP7 inh 14.
For Nc1nc(SCc2cccnc2)[nH]c(=O)c1NC(=O)c1ccco1 the results were UCHL1 block 0, USP10 block -2, OTUD3 block 0 and USP7 inh 2.
For CC(=O)Nc1cccc(C(=O)Nc2ccc(CN3CCOCC3)cc2)c1 the results were UCHL1 block 0, USP10 block 1, OTUD3 block 8 and USP7 inh 0.
COc1ccc(Nc2nc(C(=O)NCc3ccccc3)cc3occc23)cc1 was read as UCHL1 block 4, USP10 block 15, OTUD3 block 12 and USP7 inh -3.
For COCCN(C)C(=O)c1cc(-c2cnc(Nc3ccccc3)nc2)cn1C the results were UCHL1 block 1, USP10 block -3, OTUD3 block -1 and USP7 inh 1.
`CC[C@H](C)[C@H](NC(=O)[C@H]([C@@H](C)CC)N(C)C(C)=O)C(=O)N[C@H](C(=O)N[C@@H](CC(C)C)C(=O)C1(C)CO1)[C@@H](C)O` (stereo not given in full) gave UCHL1 block 25, USP10 block 9, OTUD3 block 31* and USP7 inh -145.
For COc1ccc(CCNC(=O)Cn2c(=O)n(CCCC(=O)NC3CCCC3)c(=O)c3cc(Cl)ccc32)cc1OC the results were UCHL1 block -5, USP10 block -1, OTUD3 block 9 and USP7 inh -7.
Screening CC(C)=CCC[C@](C)(O)[C@H]1CC[C@]2(C)[C@@H]1CC[C@@H]1[C@@]3(C)CC[C@H](O)C(C)(C)[C@@H]3CC[C@]12C returned UCHL1 block 6, USP10 block 17, OTUD3 block 6 and USP7 inh 10.
Screening O=C(Cn1c(=O)n(CCCC(=O)N2CC=C(c3ccccc3)CC2)c(=O)c2ccccc21)NCCC1=CCCCC1 returned UCHL1 block 3, USP10 block 12, OTUD3 block 37* and USP7 inh 0.
For Cc1cccc(C)c1NC(=O)CN1C(=O)CC(c2ccccc2)=Nc2ccccc21 the results were UCHL1 block -3, USP10 block 39*, OTUD3 block 0 and USP7 inh 3.
For CCOC(=O)c1c2ccc(OCC(=O)NCc3ccco3)cc2n2ccccc12 the results were UCHL1 block -37, USP10 block -6, OTUD3 block -24 and USP7 inh -71.
For O=c1cc(-c2ccc(O)c(O)c2)oc2cc(O[C@@H]3O[C@H](CO)[C@@H](O)[C@H](O)[C@H]3O)cc(O)c12 the results were UCHL1 block 31*, USP10 block 52*, OTUD3 block 97* and USP7 inh 36*.
For COc1cc(NC(=O)Cc2cn3ccccc3n2)cc(OC)c1 the results were UCHL1 block -13, USP10 block -3, OTUD3 block -19 and USP7 inh -10.
`Cc1ccc(C(=O)c2cn(CC(=O)Nc3ccc4c(c3)OCO4)c3ccccc3c2=O)cc1` gave UCHL1 block 7, USP10 block 57*, OTUD3 block 22 and USP7 inh 33*.
`CC(=O)Nc1cccc(C(=O)N(Cc2ccco2)C2(C(=O)Nc3c(C)cccc3C)CCCCC2)c1` gave UCHL1 block 2, USP10 block -5, OTUD3 block -10 and USP7 inh -2.
COc1cc(OC)c2c(=O)cc(-c3ccccc3)oc2c1OC was read as UCHL1 block 7, USP10 block 3, OTUD3 block 10 and USP7 inh 3.
`O=C(NCc1ccc(F)cc1)c1cccc(Nc2nc3ccccc3n3cnnc23)c1` gave UCHL1 block 0, USP10 block 38*, OTUD3 block 67* and USP7 inh 4.
For CNc1nc2c(c(=O)n1Cc1ccccc1)CCN(S(N)(=O)=O)C2 the results were UCHL1 block -1, USP10 block 0, OTUD3 block 5 and USP7 inh 0.
Screening O=C(COC(=O)c1ccccc1OCc1ccccc1)Nc1cccc2ccccc12 returned UCHL1 block 2, USP10 block 6, OTUD3 block 22 and USP7 inh 8.
`CCc1nc2c(c(=O)c3ccccc3n2C)c(=O)n1-c1ccc(C)cc1` gave UCHL1 block 33*, USP10 block 5, OTUD3 block 1 and USP7 inh -5.
`Cc1ccc2c(c1)N(C)C(=O)c1cc(NC(=O)c3ccc(F)cc3)ccc1O2` gave UCHL1 block 3, USP10 block 40*, OTUD3 block 16 and USP7 inh 20.
`Cc1ccc(NC(=O)c2oc3ccccc3c2NC(=O)COc2ccc(C)cc2)cc1` gave UCHL1 block -1, USP10 block 8, OTUD3 block -1 and USP7 inh 1.
Cc1ccc2c(c1)N(Cc1nc(-c3ccc(F)cc3)no1)C(=O)CO2 was read as UCHL1 block -2, USP10 block -1, OTUD3 block -1 and USP7 inh -2.
